Screening results as filed in PubChem BioAssay.
The entries come from a sample that favours hits as a whole.
Anaer choline gr: inhibitors of anaerobic choline-dependent gram-negative bacterial growth; 55,000 compounds, 0.2% hits; Gram-negative bacterium anaerobic choline minimal medium, absorbance growth; hits give low values; calls only; AID 1963822; call rule not given here
An asterisk follows results filed as active; i = inactive; + = active, no number.

SMILES	Anaer choline gr
O=C1C[C@@H]2OCC=C3CN4CC[C@]56c7ccccc7N1[C@H]5[C@H]2[C@H]3C[C@H]46	+
Cn1c(CCCC(=O)O)nc2cc(N(CCCl)CCCl)ccc21	i
O=c1cccc2n1CC1CC2CN(Cc2nnc(-c3cccc(Br)c3)o2)C1 (stereo not drawn)	i
O=C(Oc1ccc([N+](=O)[O-])cc1)N1CCC(C(O)(c2ccc3c(c2)OCO3)c2ccc3c(c2)OCO3)CC1	i
O=[N+]([O-])/C=C/c1ccc2c(c1)OCO2	i
Clc1ccc(C(OCCN2CCCCC2)c2ccccc2)cc1 (stereo not drawn)	i
CCCCCCCCCCCCCCCC(=O)OC[C@H](COP(=O)([O-])OCC[N+](C)(C)C)OC(C)=O	i
N=C(N)c1ccc(CS(=O)(=O)F)cc1	i
CCCCCCCCCCCCCCCCOC[C@H](COP(=O)([O-])OCC[N+](C)(C)C)OC(C)=O	i
CCCCCCCCCCCCCCCCOC[C@@H](COP(=O)([O-])OCC[N+](C)(C)C)OC(C)=O	+
